Results taken from PubChem BioAssay.
Where “and” joins values, the source holds several entries; their conditions need not be identical. Equal values may be shown once. Calls of active or inactive are those of the source.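 The calls were made as follows, unless noted: active = compounds killing one labelled cell type while sparing the other, by normalised counts and ratio limits, not self-fluorescent; inactive = the rest.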

Tests used:
[1] = biological target: 6-phosphogluconate dehydrogenase, decarboxylating (Homo sapiens) (UniProt P52209); test: 6PGD enzyme inhibitors, primary screen, biochemical, human, recombinant enzyme, NADPH absorbance (AID 1159550;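 active = at least 20% inhibition of 6-phosphogluconate dehydrogenase activity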); settings: recombinant 6PGD, NADPH absorbance 341 nm; at 10 µM; stronger effect = higher value
6-phosphogluconate dehydrogenase, decarboxylating (Homo sapiens), sequence (P52209 whole entry, looked up): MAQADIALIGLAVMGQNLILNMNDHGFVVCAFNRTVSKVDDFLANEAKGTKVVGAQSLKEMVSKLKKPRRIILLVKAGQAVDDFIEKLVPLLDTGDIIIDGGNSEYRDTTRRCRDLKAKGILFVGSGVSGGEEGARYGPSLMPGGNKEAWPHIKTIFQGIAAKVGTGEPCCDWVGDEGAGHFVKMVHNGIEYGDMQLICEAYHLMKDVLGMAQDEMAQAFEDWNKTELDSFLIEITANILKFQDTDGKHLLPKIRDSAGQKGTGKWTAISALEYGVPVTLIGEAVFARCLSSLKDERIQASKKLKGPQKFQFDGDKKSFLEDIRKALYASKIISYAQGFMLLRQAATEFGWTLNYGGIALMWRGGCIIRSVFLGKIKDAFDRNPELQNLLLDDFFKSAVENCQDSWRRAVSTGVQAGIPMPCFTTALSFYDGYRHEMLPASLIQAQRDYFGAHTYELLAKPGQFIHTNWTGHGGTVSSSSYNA

[2] = differential killing of epithelial or mesenchymal cells, primary screen, imaging, PC-3E GFP, TEM4-18 mCherry, co-culture (AID 1345086); settings: imaging cell counts, at 1 µM; for red/green cell ratio (normalised): actives lie on both sides, counts scaled to control wells, 1 = unselective;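 as to all read-outs here: cells exposed to compound for 72 h before imaging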;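 as to red/green cell ratio (normalised): normalised mesenchymal count divided by normalised epithelial count so high means epithelial killing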
[3] = biological target: Mitogen-activated protein kinase 7 (Homo sapiens) (UniProt Q13164); test: ERK5 transactivation activators in reporter cells, primary screen, cell-based, HTS (AID 1508626;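 active = luciferase signal above three times the same-plate solvent-only control wells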;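 also: luciferase driven by Gal4-ERK5 fusion binding five Gal4 sites before minimal TATA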); settings: HeLa Gal4-ERK5 transactivation, 18 h, at 5 µM, stronger effect = higher value
Mitogen-activated protein kinase 7 (Homo sapiens), sequence (Q13164 whole entry, looked up, the tested form may be a part): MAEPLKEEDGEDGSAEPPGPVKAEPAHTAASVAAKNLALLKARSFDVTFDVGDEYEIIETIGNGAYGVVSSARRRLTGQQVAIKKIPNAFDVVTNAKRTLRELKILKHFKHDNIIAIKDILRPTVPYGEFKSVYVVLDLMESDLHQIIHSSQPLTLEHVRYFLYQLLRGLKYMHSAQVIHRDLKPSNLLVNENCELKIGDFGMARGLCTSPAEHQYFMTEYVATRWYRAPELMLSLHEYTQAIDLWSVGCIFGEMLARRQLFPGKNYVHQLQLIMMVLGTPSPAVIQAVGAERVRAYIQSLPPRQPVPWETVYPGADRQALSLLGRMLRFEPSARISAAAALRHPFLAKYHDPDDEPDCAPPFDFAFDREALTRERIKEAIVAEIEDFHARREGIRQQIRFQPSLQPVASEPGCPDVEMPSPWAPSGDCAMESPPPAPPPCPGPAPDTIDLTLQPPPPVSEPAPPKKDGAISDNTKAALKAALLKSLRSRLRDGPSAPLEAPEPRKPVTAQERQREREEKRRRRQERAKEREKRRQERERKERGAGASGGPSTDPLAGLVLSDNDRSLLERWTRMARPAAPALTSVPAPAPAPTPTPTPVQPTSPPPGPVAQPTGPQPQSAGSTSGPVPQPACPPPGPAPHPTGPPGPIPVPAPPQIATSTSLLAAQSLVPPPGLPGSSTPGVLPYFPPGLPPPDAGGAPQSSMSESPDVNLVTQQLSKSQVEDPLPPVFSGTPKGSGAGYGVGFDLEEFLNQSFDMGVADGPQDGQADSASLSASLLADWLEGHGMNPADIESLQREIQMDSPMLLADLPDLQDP

[4] = measured here: epithelial PC-3E GFP cell survival
[5] = measured here: mesenchymal TEM4-18 mCherry cell survival

| SMILES | inhibition [1] | red/green cell ratio (normalised) [2] | normalised cell number [2, 4] | normalised cell number [2, 5] | luciferase signal [3] |
| --- | --- | --- | --- | --- | --- |
| COc1cc(OC)c2c(=O)c(-c3ccc4c(c3)OCO4)coc2c1 | 7.77% (inactive) | 1.06 (inactive) | 1.13 | 1.2 | 92 AU (inactive) |
| CC1=C(/C=C/C(C)=C/C=C/C(C)=C/C=C/C=C(C)/C=C/C=C(C)/C=C/C(=O)[C@]2(C)C[C@@H](O)CC2(C)C)C(C)(C)C[C@H](O)C1 | 1.92% (inactive) | 1.16 (inactive) | 0.85 | 0.98 | 20 AU (inactive) |
| O=C(CC(=O)c1ccccc1)c1ccccc1 | 21.3% (active) | 0.84 (inactive) | 1.16 | 0.97 | 80 AU (inactive) |
| CC12CCC3C(CC3(C)C)C(C)(CCC1=O)O2 (stereo not given) | 11.8% (inactive) | 1.12 (inactive) | 0.97 | 1.09 | 60 AU (inactive) |
| COc1cc(C)c(C(=O)Oc2cc(C)c(C(=O)O)c(O)c2C)c(OC)c1C | 17.4% (inactive) | 1.11 (inactive) | 0.88 | 0.98 | 92 AU (inactive) |
| COc1ccc(-c2coc3cc(O)ccc3c2=O)c(O)c1O | 9.58% (inactive) | 0.97 (inactive) | 0.83 | 0.8 | 16 AU (inactive) |
| COc1ccc2c(=O)c(CC(=O)O)coc2c1 | -1.05% (inactive) | 0.91 (inactive) | 0.98 | 0.89 | 60 AU (inactive) |
| CC12CCCC(O)(C1)C1CC(C)(C)C1CC2 (stereo not given) | -1.62% (inactive) | 0.85 (inactive) | 1.27 | 1.07 | 128 AU (inactive) |
| COc1ccc2c(c1)OCC(Cc1ccc(OC)c(OC)c1)C2=O (stereo not given) | 8.36% (inactive) | 0.98 (inactive) | 0.85 | 0.84 | 56 AU (inactive) |
| OC[C@@H](O)[C@@H](O[C@@H]1O[C@H](CO)[C@@H](O)[C@H](O)[C@H]1O)[C@H](O)[C@@H](O)CO | 10.6% (inactive) | 0.88 (inactive) | 1.03 | 0.9 | 208 AU (inactive) |
| COc1ccc2c(c1)O[C@@H]1COc3cc(OC)c(OC)cc3[C@@H]1C2=O | -2.95% (inactive) | 0.88 (inactive) | 0.9 | 0.79 | 68 AU (inactive) |
| Cc1cc(O)cc(=O)o1 | 18.1% (inactive) | 0.97 (inactive) | 1.03 | 1.01 | 52 AU (inactive) |
| C=C(C)[C@H]1COc2cc3oc(=O)ccc3cc2O1 | 5.71% (inactive) | 0.95 (inactive) | 1.17 | 1.11 | 44 AU (inactive) |
| O=C(O)C1(O)C[C@@H](O)C(O)[C@H](O)C1 (stereo not given in full) | 5.01% (inactive) | 0.8 (inactive) | 1.27 | 1.02 | 12 AU (inactive) |
| N[C@@H](C(=O)O)[C@@H](O)[C@H](O)[C@H](O)CO | 9.87% (inactive) | 1.16 (inactive) | 1.02 | 1.18 | 108 AU (inactive) |
| C=CCSCC=C | -1.41% (inactive) | 1.04 (inactive) | 1.02 | 1.06 | 20 AU (inactive) |
| COc1cc(C)c2c(c1C=O)Oc1c(c(C)c(O)c3c1C(O)OC3=O)OC2=O (stereo not given) | -0.395% (inactive) | 0.74 (inactive) | 0.95 | 0.7 | 44 AU (inactive) |
| CCC(C)C(NC)C(=O)O (stereo not given) | -6.91% (inactive) | 1.02 (inactive) | 1.08 | 1.11 | 68 AU (inactive) |
| COc1c(O)cc(O)cc1O | 8.04% (inactive) | 1.07 (inactive) | 0.92 | 0.98 | 40 AU (inactive) |
| COc1ccc2c(c1OC)OC[C@@H](c1ccc(OC)c(OC)c1OC)C2 | -2.69% (inactive) | 0.93 (inactive) | 0.93 | 0.86 | 96 AU (inactive) |
| COc1cc2c(cc1OC)C(=O)OC2 | 7.46% (inactive) | 0.97 (inactive) | 0.96 | 0.94 | 160 AU (inactive) |
| C=C[C@@](C)(O)CCC1C(=C)C[C@H](O)C2C(C)(C)CCCC12C (stereo not given in full) | 15.2% (inactive) | 0.87 (inactive) | 1.07 | 0.93 | 64 AU (inactive) |
| CC(=O)Oc1ccc2c(c1OC(C)=O)OCC1(O)Cc3c(cc(OC(C)=O)c(OC(C)=O)c3OC(C)=O)C21 (stereo not given) | 18.4% (inactive) | 0.84 (inactive) | 1.08 | 0.91 | 44 AU (inactive) |
| O=C(Oc1cc(O)cc2c1C[C@@H](OC(=O)c1cc(O)c(O)c(O)c1)[C@@H](c1cc(O)c(O)c(O)c1)O2)c1cc(O)c(O)c(O)c1 | 10.8% (inactive) | 1.04 (inactive) | 0.96 | 0.99 | 44 AU (inactive) |
| c1ccc2c(c1)CN1CCCC1=N2 | -1.15% (inactive) | 1.13 (inactive) | 0.94 | 1.06 | 52 AU (inactive) |
| COC(=O)[C@@H]1OC(=O)C2OC23[C@@]1(C)CCC1[C@]2(C)C(C[C@@H](O)[C@]13C)C(C)(C)[C@H](OC(C)=O)C[C@@H]2OC(C)=O (stereo not given in full) | -0.817% (inactive) | 0.93 (inactive) | 1.09 | 1.02 | 64 AU (inactive) |
| C=CC1=C(C)/C(=C/c2[nH]c(Cc3[nH]c(/C=C4\NC(=O)C(C)=C4C=C)c(C)c3CCC(=O)O)c(CCC(=O)O)c2C)NC1=O | 2.22% (inactive) | 0.85 (inactive) | 1.14 | 0.97 | 60 AU (inactive) |

| SMILES | inhibition [1] | red/green cell ratio (normalised) [2] | normalised cell number [2, 4] | normalised cell number [2, 5] | luciferase signal [3] |
| --- | --- | --- | --- | --- | --- |
| Cc1cc(O)c(C=O)c(O)c1C(=O)O | 15% (inactive) | 0.84 (inactive) | 1.14 | 0.95 | 120 AU (inactive) |
| CC1(C)CC23C(=O)CCC(O)C2(C)CCC13 (stereo not given) | -0.3% (inactive) | 1 (inactive) | 1.11 | 1.11 | 72 AU (inactive) |
| COc1c2c(cc3occ(-c4ccc5c(c4)OCO5)c(=O)c13)OC(C)(C)C=C2 | -0.247% (inactive) | 0.95 (inactive) | 1.19 | 1.14 | 60 AU (inactive) |
| CC1(C)C=Cc2cc3ccc(=O)oc3cc2O1 | 5.11% (inactive) | 0.99 (inactive) | 1.07 | 1.05 | 56 AU (inactive) |
| CCC(C(=O)O)c1ccccc1 (stereo not given) | -10% (inactive) | 1.07 (inactive) | 1.08 | 1.15 | 76 AU (inactive) |
| COc1ccc(C(=O)/C=C/c2ccccc2)cc1 | 8.83% (inactive) | 1.17 (inactive) | 0.89 | 1.04 | 88 AU (inactive) |
| CCOC(=O)c1c(C)cc(O)c(C=O)c1O | -5.47% (inactive) | 0.95 (inactive) | 0.99 | 0.94 | 56 AU (inactive) |
| COc1c2ccoc2cc2oc(C)cc(=O)c12 | 12.5% (inactive) | 0.91 (inactive) | 1.19 | 1.08 | 52 AU (inactive) |
| CC(=O)Oc1ccc(O)cc1 | 4.32% (inactive) | 1.07 (inactive) and 1.15 (inactive) | 1.01 and 1.05 | 1.08 and 1.21 | 88 AU (inactive) |
| CC1(C)CC2C1CCC1(C)OC2(C)CCC1O (stereo not given) | 12.8% (inactive) | 1.07 (inactive) | 0.96 | 1.03 | 100 AU (inactive) |
| COc1c(-c2coc3cc4c(cc3c2=O)CC(OC(C)=O)C(C)(C)O4)ccc2c1C=CC(C)(C)O2 (stereo not given) | 13.9% (inactive) | 0.78 (inactive) | 1.02 | 0.8 | 56 AU (inactive) |
| CCCCCc1c2c(cc(O)c1C(=O)O)OC(=O)c1c(cc(OC)cc1C(=O)CCCC)O2 | 4.81% (inactive) | 0.98 (inactive) | 1.07 | 1.05 | 48 AU (inactive) |
| O=C(O)C1=C[C@@H](O)[C@@H](O)[C@H](O)C1 | 9.48% (inactive) | 1.05 (inactive) | 0.91 | 0.95 | 88 AU (inactive) |
| COc1cc2c(cc1OC)C1(O)C(=O)c3ccc(O)c(C(=O)O)c3OC1CO2 (stereo not given) | 11.5% (inactive) | 1 (inactive) | 1.11 | 1.11 | 16 AU (inactive) |
| O=c1c(O)c(-c2ccccc2)oc2ccccc12 | 1.99% (inactive) | 0.97 (inactive) | 1.03 | 1 | 24 AU (inactive) |
| C=CCCCCCCCCCCCC(O)CC(O)COC(C)=O (stereo not given) (tested in a mixture with another compound) | 4.12% (inactive) | 0.92 (inactive) | 1 | 0.92 | 36 AU (inactive) |
| CCNC(=O)CC[C@H](N)C(=O)O | 3.3% (inactive) | 0.97 (inactive) | 1.09 | 1.06 | 164 AU (inactive) |
| CC(C)=CCc1c(O)cc2oc(C)cc(=O)c2c1O | 8.51% (inactive) | 0.93 (inactive) | 1.18 | 1.1 | 52 AU (inactive) |
| CCOc1ccc(C(=O)c2ccc(OC)c(O)c2O)cc1 | -3.36% (inactive) | 0.9 (inactive) | 0.9 | 0.81 | 68 AU (inactive) |
| Cc1cc(O)cc(O)c1C(=O)O | -6.2% (inactive) | 0.81 (inactive) | 1.09 | 0.88 | 124 AU (inactive) |
| CC(=O)O[C@H]1C[C@@H](OC(C)=O)C(C)(C)C2C[C@@H](OC(C)=O)[C@@]3(C)C4=CC(=O)O[C@@H](c5ccoc5)[C@]4(C)CCC3[C@]21C (stereo not given in full) | 0.0743% (inactive) | 1.01 (inactive) | 1 | 1.01 | 16 AU (inactive) |
| COc1cccc(O)c1O | -0.395% (inactive) | 0.97 (inactive) | 0.99 | 0.96 | 52 AU (inactive) |
| CC(=O)O[C@H]1C[C@@H](OC(C)=O)C(C)(C)C2CC(=O)[C@]3(C)C(CC[C@@]4(C)[C@H](C(=O)O)OC(=O)C5OC543)[C@]21C (stereo not given in full) | 1.04% (inactive) | 1 (inactive) | 0.99 | 0.99 | 120 AU (inactive) |
| CC(=O)O[C@@H]1CC[C@@]2(C)C(C[C@@H](OC(C)=O)[C@@]3(C)C4=CC(=O)O[C@@H](c5ccoc5)[C@]4(C)CCC23)C1(C)C (stereo not given in full) | -14.7% (inactive) | 0.98 (inactive) | 1.08 | 1.06 | 56 AU (inactive) |
| CCC(C(N)=O)c1ccccc1 (stereo not given) | -20.8% (inactive) | 0.96 (inactive) | 1.17 | 1.12 | 68 AU (inactive) |
| C=C1[C@H]2CC[C@@]3(C)[C@H](c4ccoc4)OC(=O)C[C@]13O[C@H]1C[C@H](O)C(C)(C)[C@H](CC(=O)OC)[C@]12C | -1.87% (inactive) | 1.12 (inactive) | 0.91 | 1.02 | 8 AU (inactive) |
